The list is not random: actives were taken first. Their share in the collection is about 2.5%.
Cruzain Triton – cruzain (T. cruzi) inhibition with detergent. purified cruzain, Z-FR-AMC fluorescence, 0.01% Triton. AID 1478. Potency, µM, for inactives: max response, negative = inhibition, usual class: inhibitors. P25779. 200,000 compounds, 0.43% hits;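 also: plate controls were neutral wells for no effect and buffer without enzyme for full effect; nearly all actives have a fitted effect of over 40% in size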
Target sequence (P25779 123-467 limits assumed): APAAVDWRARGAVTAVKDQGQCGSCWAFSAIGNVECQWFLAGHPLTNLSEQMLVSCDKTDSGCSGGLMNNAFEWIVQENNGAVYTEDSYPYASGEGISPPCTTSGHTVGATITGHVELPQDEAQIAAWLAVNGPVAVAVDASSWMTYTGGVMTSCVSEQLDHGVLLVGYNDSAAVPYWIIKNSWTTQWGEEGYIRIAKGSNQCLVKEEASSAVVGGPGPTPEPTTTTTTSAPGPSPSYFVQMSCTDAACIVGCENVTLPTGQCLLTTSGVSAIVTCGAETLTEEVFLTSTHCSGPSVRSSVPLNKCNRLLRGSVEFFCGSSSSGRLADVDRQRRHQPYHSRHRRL
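Enzyme 1.5 nM, Z-FR-AMC 2 uM, NaOAc 100 mM pH 5.5, DTT 5 mM, Triton X-100 0.01%; 15 min RT compound preincubation; kinetic ex360/em450, 60 s delta.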
Cruzain noTriton – cruzain (T. cruzi) inhibition without detergent | 200,000 compounds, 2.3% hits | Potency, µM, for the others: max response, negative = inhibition, hits mostly inhibitors | purified cruzain, Z-FR-AMC fluorescence, no detergent | AID 1476 | P25779;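 also: plate controls were enzyme without inhibitor for no effect and buffer without enzyme for full effect; nearly all actives have a fitted effect of over 40% in size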
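Purified cruzain at 1.5 nM, pre-incubated 15 min with compound at room temperature in 100 mM sodium acetate pH 5.5, 5 mM DTT, 0.00005% Triton X-100. Reaction started with 2 uM Z-FR-AMC; AMC fluorescence increase over 60 s gives rate.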
Papain counter – blocks papain protease activity, flagging nonselective cruzain hits | Potency, µM, for the others: max response, negative = inhibition, actives largely listed as inhibitors | purified papain, Z-FR-AMC fluorescence cleavage | shares compounds with Cruzain Triton | AID 2161 | 410 compounds, 41% hits;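 also: 0% = no-compound wells and -100% = no-enzyme wells; nearly all actives have a fitted effect of over 35% in size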
* hit, by the source's call; ? = inconclusive; . = not tested or not shown. Calls follow the shape of the dose curve; as a rule, active = well fitted curve in the direction sought with a large enough effect; inconclusive = small, poorly fitted or top-dose-only effect, or another doubt; inactive = no such curve, though single readings can be large; an effect the other way counts as inactive or inconclusive. Potency is read from the fitted curve at half-maximal effect.

SMILES | Cruzain Triton | Cruzain noTriton | others
Cc1ccc2[nH]c(=O)c(CN(Cc3ccccc3)Cc3nnnn3Cc3ccco3)cc2c1 | . | . | Papain counter=-13%
Cc1cccc(CCNC(=O)c2ccc3c(c2)nc2n3CCCCC2)c1 | -1% | -6%
OCCN(CCO)c1ncnc2c1sc1nc(N3CCOCC3)c3c(c12)CCCC3 | -11% | ?
Cc1ccc(C(=O)/C=C\C(=O)c2ccc(C)cc2)cc1 | -9% | -21%
COc1ccc2[nH]c3c(NCCN4CCCCC4)ncnc3c2c1 | 16µM* | 13µM* | Papain counter=5%
O=C(CNC(=O)C1CCCCC1)OCC(=O)c1ccc(F)cc1 | . | . | Papain counter=16µM*
O=C1C2=C(Nc3cc([N+](=O)[O-])ccc3N2)O[C@@H]1c1c[nH]c2ccc(COc3ccccc3)cc12 | 2% | 16%
Cc1ccc2sc(NC(=O)CN3C(=O)CCC3=O)nc2c1C | -3% | 1%
N#CCc1ccccc1[N+](=O)[O-] | -1% | -2%
O=C(NCc1ccccc1Cl)c1cccc(C(F)(F)F)c1 | -5% | -2%
CCSc1nnc(NC(=O)c2ccc(Br)s2)s1 | -2% | 25µM* | Papain counter=14%
NC(=S)N/N=C\c1ccc(-c2cccc(Cl)c2Cl)o1 | 0.63µM* | 0.63µM* | Papain counter=2.8µM*
CC(=O)NCC(=O)OCC(=O)c1ccccc1 | 7% | -4%
CC(C)NC(=O)[C@@H]1C[C@H]1[C@@H](NC(=O)OCc1ccccc1)c1ccccc1 | 1% | -4%
CN1N/C(=C\c2ccccc2)N=C2C(=O)N(C)C(=O)N=C21 | . | . | Papain counter=-10%
O=C(CNC(=O)C1CCCCC1)OCC(=O)c1ccc(C2CCCCC2)cc1 | . | . | Papain counter=-4%
NC(=S)n1[nH]c(-c2ccc([N+](=O)[O-])cc2)c(N=Nc2ccc(O)cc2)c1=O | 0.35µM* | 0.63µM* | Papain counter=-1%
Cc1cc(C)n2nc(-c3cccnc3)nc2n1 | 3% | 5%
CCC(C)[C@@H](N)C(=O)N/N=C/c1ccc2ncccc2c1 (some centres not stated) | 10µM* | 10µM* | Papain counter=6%
COc1cc(C(=O)COC(=O)CNC(=O)C2CCCCC2)cc(OC)c1OC | 2.2µM* | 2.5µM* | Papain counter=-28%
COc1nc(C#N)nc(N(C)C)n1 | 10µM* | 13µM* | Papain counter=16µM*
CCc1ccc(S(=O)(=O)N(C(=O)Oc2ccccc2)c2ccc3oc(C)c(C(=O)OC)c3c2)cc1 | -2% | ?
CCNc1nc(C#N)nc(N2CCCCC2)n1 | . | . | Papain counter=2.5µM*
O=C(c1ccc2c(c1)N(Cc1ccccc1)C(=O)c1ccccc1S2(=O)=O)N1CCc2ccccc21 | -1% | ?
Cc1ccc(-n2cc(-c3ccccc3)nc2S(=O)(=O)CC(=O)Nc2ccc(F)cc2)cc1 | 8% | 27%
SMILES | Cruzain Triton | Cruzain noTriton | others
O=C(N/N=C/c1cc2ccccc2nc1Cl)/C(=C/c1cccs1)NC(=O)c1ccccc1 | -7% | 25µM*
COc1ccc(CNC(=O)c2nn(-c3ccccc3C)nc2CO)cc1 | -1% | -11%
Cc1ccccc1N1C(=O)CC(Sc2nnc(-c3ccccc3)o2)C1=O (configuration not stated) | -3% | 3%
Cc1ccc(Cl)cc1NC(=O)Nc1cccc(OCc2cc(=O)n3ccccc3n2)c1 | 4% | -9%
CCOc1ccc(OCC)c(NC(=O)CCS(=O)(=O)c2ccc(Br)s2)c1 | -7% | 6%
CCc1ccccc1NC(=O)Cn1c(=O)n(CCc2ccccc2)c(=O)c2sc3ccccc3c21 | 1% | 4%
C(=N\Nc1nc2ccccc2s1)/c1cccs1 | -5% | -2%
CCn1cnc2c(Nc3cc(F)cc(F)c3)nc(C#N)nc21 | . | . | Papain counter=0.3µM*
CCN(Cc1ccccc1)C(=O)Cn1c(=O)n(-c2cccc(C)c2)c(=O)c2c1c1cc(C)ccc1n2C | -1% | -4%
N#Cc1nc(N2CCCCC2)nc(N(c2ccccc2)c2ccccc2)n1 | . | . | Papain counter=2.8µM*
Cc1n[nH]c(=S)n1/N=C/c1ccccc1OCc1ccc(Cl)cc1Cl | -1% | 16µM*
COc1cc(NC(=O)COC(=O)CNC(=O)c2cc(C)cc(C)c2)c(C)cc1[N+](=O)[O-] | ? | -20%
COCOc1cc(OC)ccc1C(=O)/C=C/c1cccc(C(F)(F)F)c1 | -1% | 1%
COc1ccc(OCC(=O)NC(=S)Nc2ccc3c4c(cccc24)CC3)cc1 | -12% | ?
Nc1ccc2nc(-c3ccc(O)cc3)sc2c1 | 106% | ?
Cc1cc(NS(=O)(=O)c2ccc(NC(=O)Cc3cccs3)cc2)no1 | 0% | 2%
CCOC(=O)c1c(C)[nH]c(C(=O)COC(=O)[C@H](C)NC(=O)c2ccccc2Cl)c1C | -27% | -1%
CC(=O)NCC(=O)OCC(=O)c1ccc(C)cc1 | 7% | 6%
CCn1c2ccccc2c2cc(/C=N/NC(=O)c3ccccc3C)ccc21 | -21% | 32µM*
CCc1ccc(C(=O)COC(=O)CNC(=O)C2CCCCC2)cc1 | . | . | Papain counter=-21%
O=C(CNC(=O)c1ccccc1)N[C@@H](C(=O)Nc1cc(C(F)(F)F)ccc1Cl)c1ccccc1 | . | . | Papain counter=-10%
CCCCNc1nc(SC)nc2nc[nH]c12 | 2% | 9%
COc1ccc(NC(=O)Cn2cc(S(=O)(=O)c3ccc(C)cc3)c(=O)c3ccccc32)cc1OC | -6% | ?
Cc1ccn2c(=O)c(C(=O)NCCc3ccc(S(N)(=O)=O)cc3)c(O)nc2c1 | -1% | -9%
Cc1ccccc1Nc1nnc(SCc2cc([N+](=O)[O-])cc3c2OCOC3)s1 | 1% | 13µM*
SMILES | Cruzain Triton | Cruzain noTriton | others
Cc1c(C)c2cc(Cl)c(O)c(CN3CCCCC3)c2oc1=O | ? | -100%
CCc1ccc2[nH]c(=O)c(CN(Cc3ccco3)Cc3nnnn3Cc3ccco3)cc2c1 | . | . | Papain counter=-19%
O=C(CNC(=O)C1CCCCC1)OCC(=O)c1ccccc1 | . | . | Papain counter=16µM*
Cc1cccc(NS(=O)(=O)c2ccc3[nH]c(=O)[nH]c3c2)c1C | -2% | 6%
CCNc1nc(C#N)nc(Nc2ccccc2)n1 | . | . | Papain counter=5.6µM*
CCCCNC(=O)c1ccc2nc(-c3ccco3)c(-c3ccco3)nc2c1 | 14µM* | 16µM* | Papain counter=16µM*
COc1ccc(NC(=O)CCn2cnnn2)cc1 | 2% | -2%
CC(C)CCNC(=O)CN1C(=O)c2cccnc2Oc2ccccc21 | -3% | 7%
CC(C)(C)C(=O)O/N=C1/C(=O)N(c2ccccc2)c2ccccc21 | 1.6µM* | 20µM* | Papain counter=25µM*
Cc1cc(C)cc(OCCn2c(CCNC(=O)C3CCCCC3)nc3ccccc32)c1 | 1.8µM* | 1% | Papain counter=2%
N#Cc1nc(-c2ccc(COc3ccccc3)o2)oc1NCc1ccccc1 | -4% | -24%

Screens (PubChem)
